HT1080 IDH1KD tx = kills HT-1080 cells with IDH1 knockdown. HT-1080 IDH1 knockdown viability, ATP luminescence, 48 h. Potency, µM (highest dose often 46.1 µM), without a hit: top-dose activity, negative = toxicity, usual class: cytotoxic. 360,000 tested, 2% active. AID 686971;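 also: potency is read from the fitted curve at half-maximal effect; 0% = DMSO wells and -100% = cell-free medium wells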
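% activity derives from luminescence (CellTiter-Glo), normalised to DMSO and no-cell wells. HT-1080-IDH1KD cells, 750/well, had 48 h compound exposure at 37 °C.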
HT1080NT lethal = kills 2HG-producing HT-1080-NT fibrosarcoma cells | HT-1080-NT fibrosarcoma viability, CellTiter-Glo ATP luminescence, 48 h | Potency, µM (titrated, usually from 46.1 µM), inactives show top-dose activity, negative = less viability, most hits filed as cytotoxic | 360,000 tested, 1.6% active | AID 686970;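 also: NT is the 2HG producing partner of a matched IDH1 knockdown line; potency is read from the fitted curve at half-maximal effect; 0% = DMSO-treated cells and -100% = media-only wells without cells; nearly all actives have a fitted effect of over 55% in size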
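Read-out is CellTiter-Glo luminescence after 10 minutes at room temperature, following 48 hours' compound treatment of HT-1080-NT cells (750 cells/well, RPMI, 5% FBS, 37 degrees C).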
TDP1 cell CPT = growth inhibition of DT40 Tdp1-/-;hTDP1 cells with camptothecin (screen for TDP1 inhibitors); chicken DT40 Tdp1-/-;hTDP1 cells + 20 nM CPT, ATP luminescence, 48 h; Potency, µM (doses to about 46.2 µM), inactives show at the highest dose activity change, negative = growth inhibition, usual class: inhibitors; 420,000 tested, 12% active; also: potency is read from the fitted curve at half-maximal effect; nearly all actives have a fitted effect of over 55% in size
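Chicken DT40 Tdp1-/- cells complemented with human TDP1, 400 cells/well, exposed to compounds plus 20 nM camptothecin for at least 48 h at 37 C; viability read as ATP content by CellTiter-Glo luminescence.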
ELG1 DNA repair = inhibitors of ELG1-dependent DNA repair in HEK293T cells | HEK293T ELG1-luciferase reporter, luminescence, 16 h; DNA damage induced by 5-fluorouridine | Potency, µM (top dose mostly 46.1 µM), without a hit: top-dose activity change, negative = inhibition, usual class: inhibitors | 330,000 tested, 2.3% active; also: potency is read from the fitted curve at half-maximal effect; nearly all actives have a fitted effect of over 55% in size
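Reporter activity after DNA damage by 5-fluorouridine is monitored. Compound-treated cells incubate 16 hr at 37 °C, then ONE-Glo is added for 30 min before luminescence reading.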
TDP1 cell noCPT = qHTS for Inhibitors of human tyrosyl-DNA phosphodiesterase 1 (TDP1): qHTS in cells in absence of CPT | DT40 Tdp1-/- hTDP1 cells, no CPT, ATP luminescence, 48 h | Potency, µM (series often up to 46.2 µM), for inactives: at the highest dose activity change, negative = growth inhibition, usual class: inhibitors | 420,000 tested, 15% active | AID 686978, 2013; also: potency is read from the fitted curve at half-maximal effect; nearly all actives have a fitted effect of over 55% in size
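Growth of hTDP1-complemented DT40 Tdp1-knockout cells is measured by ATP luminescence after at least 48 hr compound exposure at 37 °C, with DMSO substituting for the 20 nM CPT used in the parallel screen.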
IL-1B inflam inh = inhibitors of inflammasome signaling (IL-1 beta secretion); THP-1 LPS/ATP IL-1B secretion, AlphaLISA, 16 h; hits give low values; activity change, % at 57.5 µM; 360,000 tested, 4.7% active; AID 743279; in the data active = activity change below about -50%; inconclusive = mostly about -30% to -49%
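Secreted IL-1B measured by AlphaLISA bead assay after 16 h compound exposure of THP-1 cells; compounds (final up to 57.5 uM) added 1 h before LPS (250 ng/mL) and ATP (1.25 mM) stimulation; lower signal means less secretion.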
Numbers without * were called inactive; ? = inconclusive; . = no result given; ! = not active in a repeat; [ ] = remark or other dose. This is a sample that favours compounds with a hit; in the whole collection about 19% have one here. Unless noted, calls follow the shape of the dose curve; as a rule, active = well fitted curve in the direction sought with a large enough effect; inconclusive = small, poorly fitted or top-dose-only effect, or another doubt; inactive = no such curve, though single readings can be large; an effect the other way counts as inactive or inconclusive. Unless noted, % is scaled to controls: 0 for no effect and ±100 for the full control effect.

SMILES | HT1080 IDH1KD tx | HT1080NT lethal | TDP1 cell CPT | ELG1 DNA repair | TDP1 cell noCPT | IL-1B inflam inh
COc1nccnc1NS(=O)(=O)c1ccc(N=Cc2c(C)[nH]n(-c3ccc(C)c(C)c3)c2=O)cc1 | 7.94µM* | 10µM* | 8.2µM* | ? | 9.2µM* | 11.8
Cc1nnsc1C(=O)Nc1ccc(S(=O)(=O)N2CCCCC2)cc1 | -9.9% | -4.3% | 20.6µM* | 11.6µM* | ? | -14.8
O=C(Cc1ccc(F)cc1)Nc1nnc2n1CCS2 | . | . | -4.3% | . | -5.4% | .
COc1ccc(CCNc2nc(SCc3cccc(F)c3)nc3ccccc23)cc1OC | . | . | 16.4µM* | . | ? | .
CCOC(=O)c1cc(-c2ccc(F)cc2)n(CCC(=O)NCc2ccc(C)cc2)c1C | . | . | ? | . | 20.6µM* | .
Cc1nc(CC(=O)N2CCC(n3c(C4CCC4)nc4cccnc43)CC2)cs1 | . | . | 15.9%[9.04 µM] | . | -4.1% | .
NC(=O)c1nc(Nc2ccccc2)sc1NC(=O)c1ccccc1Br | . | . | ? | . | 20.6µM* | .
COc1cc(-c2noc(C)c2/C=C/c2ccc(N)cc2)cc(OC)c1OC | 0.92µM* | 0.581µM* | 1.16µM* | 2.5% | 1.03µM* | 97.3
O=C(Nc1ccccc1C(=O)NCC1CCCO1)c1ccc(Cl)cc1 (stereo not given) | 4.0% | 0.0% | ? | 12.4% | -1.4% | -6.9
CC(=O)c1ccc(C(=O)N2CCc3c([nH]c4ccccc34)C2c2ccccn2)s1 (stereo not given) | -17.0% | ? | ? | -13.9% | 20.6µM* | -3.0
O=C(Nc1ccc(OCC(=O)N2CCN(S(=O)(=O)c3ccccc3)CC2)cc1)c1ccco1 | 17.6% | 6.6% | -21.5% | -5.2% | -21.9% | ?
O=C(NCc1ccccc1C(F)(F)F)C1CC(c2ccccc2C(F)(F)F)=NO1 (stereo not given) | -4.6% | 5.8% | ? | ? | ? | -62.2*
COCCN(C(=O)CSc1cc(C)c2ccccc2n1)c1c(N)n(CC(C)C)c(=O)[nH]c1=O | 2.8% | -1.3% | -8.4% | 6.2% | -0.8% | 6.0
CC(C)C(=O)N1CCC2(CC1)Oc1ccc(Cl)cc1C(=O)C21CC(c2cccnc2)=NO1 (stereo not given) | 5.4% | 5.7% | -2.3% | ? | -17.2% | -24.3
COc1cccc(OC)c1C(=O)Nc1ccc(N2CCN(C(=O)c3ccco3)CC2)cc1 | 3.0% | 12.0% | 9.8% | 17.6% | 7.1% | -19.7
CC1(C(=O)NS(=O)(=O)C2CC2)CCCN(C(=O)c2ccccc2C(F)(F)F)C1 (stereo not given) | 9.8% | 0.8% | 6.51µM* | . | 5.8µM* | -4.7
Cc1cc(C)c(CSc2ncc(-c3ccc([N+](=O)[O-])cc3)[nH]2)c(C)c1 | 25.9µM* | ? | 16.4µM* | -16.6% | 10.3µM* | -59.4*
S=C(NCC1CCCO1)Nc1ccc(Nc2ccccc2)cc1 (stereo not given) | -9.1% | -18.7% | ? | -14.5% | ? | -18.5
Cc1ccc(OCC(O)CN2CCN(Cc3ccc4c(c3)OCO4)CC2)c(C)c1 (stereo not given) | -29.7% | ? | ? | -9.1% | ? | -60.0*!
COc1ccc(/C=C/C(=O)OCC(=O)N2CCCCCC2)c(OC)c1 | -1.5% | -0.4% | ? | 1.8% | ? | -18.2
C/C(CC(=O)NCc1ccco1)=N\NC(=O)c1ccc([N+](=O)[O-])cc1Cl | 1.5% | 4.0% | 5.9% | -2.4% | -9.6% | 15.4
CCOC(=O)C1CCCN(C(=O)c2sc3nc(-c4ccccc4)cn3c2C)C1 (stereo not given) | 3.4% | 4.1% | ? | ? | ? | 5.0
NC(=O)c1cc([N+](=O)[O-])c(Cl)cc1NCc1ccncc1 | 3.9% | 0.1% | ? | 13.0% | ? | 6.3
Cc1ccc(S(=O)(=O)N2CCN(C(=O)c3c(-c4ccccc4)noc3C)CC2)cc1C | -3.0% | 0.4% | ? | -0.2% | -69.2% | 33.0
C[C@@H](c1ccccc1)N1C[C@H](COCc2ccccc2)Oc2cc(N3CCC[C@H]3C(N)=O)ccc2S1(=O)=O | -4.3% | -11.8% | ? | . | ? | 22.3
SMILES | HT1080 IDH1KD tx | HT1080NT lethal | TDP1 cell CPT | ELG1 DNA repair | TDP1 cell noCPT | IL-1B inflam inh
COCC(C)n1c(C)cc(C(=O)CSc2nnc(N)s2)c1C (stereo not given) | -0.2% | -1.0% | ? | ? | ? | 12.5
COc1cc(/C=N/Nc2cc(C)nc(N)n2)ccc1O | 1.8% | 1.1% | -4.4% | ? | ? | 4.0
CC(C)c1ccc(NC(=O)C2CCCN(S(=O)(=O)c3cccc4nsnc34)C2)cc1 (stereo not given) | . | . | 4.61µM* | . | 10.3µM* | .
COc1ccccc1-c1ccc2c(c1)C(C)(Cc1ccc(OC(F)(F)F)cc1)C(=O)N2 (stereo not given) | ? | ? | ? | . | ? | -51.9*
Cc1nc(SCc2cccc(F)c2)c2oc3ccccc3c2n1 | -5.7% | -12.4% | -9.3% | 20.6µM* | ? | 39.5
CCCCn1c(=O)[nH]c(=O)c2c1nc(-c1ccc(OC)c(Br)c1)n2CC(C)C | 23.1µM* | 29.1µM* | ? | ? | ? | ?
Cc1ccc(NC(=O)c2c(C)nc3sc(C(=O)NC4CCCC4)c(N)c3c2-c2ccco2)c(C)c1 | 7.2% | 2.6% | 2.91µM* | 20.1% | 5.17µM* | 19.4
CC(C)C(N)c1csc(NC(=O)Nc2cccc(C(F)(F)F)c2)n1 (stereo not given) | 23.1µM* | 20.6µM* | 14.6µM* | . | 14.6µM* | ?
COc1ccc(NC(=O)CN2C(=O)NC(C)(c3ccccc3)C2=O)c(OC)c1 (stereo not given) | 13.6% | 20.6% | -3.2% | 0.0% | -10.9% | 14.1
O=C(CS(=O)(=O)c1cccc2nsnc12)Nc1ccccc1Cl | . | . | 1.7% | . | -23.7% | .
COc1cccc(CNC(=O)CCc2c(C)c3cc4c(C)coc4cc3oc2=O)c1 | . | . | 13µM* | . | 16.4µM* | .
COc1c(O)cc2oc3cc(O)c(CC=C(C)C)c(O)c3c(=O)c2c1CC=C(C)C | . | . | 18.8µM* | . | 11.9µM* | .

Bioassay records: PubChem, National Center for Advancing Translational Sciences (NCATS)
